Reference: PubChem BioAssay (NCATS)
Several values for one entry are separate records, joined by “and”; a condition that tells them apart may be missing. Equal values may be shown once. Records with an inconclusive call do not appear. Activity calls are given as the source filed them. Unless noted, calls come from the whole dose curve; as a rule, active = well fitted curve in the direction sought with a large enough effect; inconclusive = small, poorly fitted or top-dose-only effect, or another doubt; inactive = no such curve, though single readings can be large; an effect the other way counts as inactive or inconclusive.

Tests used:
[1] = Cell Viability - BJ (AID 421; calls by dose curve;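 note: potency is the fitted concentration of half-maximal effect; cells exposed to compound for 40 hours at 37 °C before readout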); conditions: BJ fibroblast viability, qHTS
Outline: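 Luminescent ATP signal (CellTiter-Glo, 20 min at room temperature) served as the read-out of viable BJ cells after 40 hours of compound treatment. Responses were scaled between DMSO and 100 uM tamoxifen, and AC50 values were obtained by Hill modeling.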

[2] = Cell Viability - Jurkat (AID 426;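 active = dose-dependent loss of cell ATP signal giving a full or clear fitted curve, ranked by lower potency value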;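 note: potency is the fitted concentration of half-maximal effect; cells exposed to compound for 40 hours at 37 °C before ATP read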); conditions: qHTS
Outline: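 Seed 5000 Jurkat E6-1 cells/well; add compound; incubate 40 hr at 37 °C; add CellTiter-Glo; wait 20 min at room temperature; read luminescence. Fit concentration-response with Hill equation for AC50.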

[3] = Cell Viability - Hek293 (AID 427;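 active = compounds whose dose-response curve shows a full or clear partial loss of cell viability, called from curve shape rather than a numeric limit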;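 note: potency is the fitted concentration of half-maximal effect; cells exposed to compound for 40 hours at 37 °C before reading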); conditions: qHTS
Outline: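 Luminescent ATP read-out (CellTiter-Glo, 20 min RT) after 40 hr compound exposure at 37 °C in complete medium. Signal normalized to DMSO (basal) and 100 uM tamoxifen (100% inhibition); concentration-response fitted with the standard Hill equation to give AC50.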

[4] = Cell Viability - HepG2 (AID 433; calls by dose curve;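 note: potency is the fitted concentration of half-maximal effect; potency for ATP loss meaning cytotoxicity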); conditions: qHTS
Outline: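 Cytotoxicity read as ATP loss (CellTiter-Glo luminescence) after 40 hr compound exposure of HepG2, 1500 cells/well, 37 °C. AC50 by Hill equation; 0% set by DMSO, 100% inhibition by 100 uM tamoxifen.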

[5] = Cell Viability - MRC5 (AID 434; calls by dose curve;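 note: potency is the fitted concentration of half-maximal effect; cells exposed to compound for 40 hours at 37 °C; potency reflects cytotoxicity seen as loss of intracellular ATP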); conditions: MRC5 lung fibroblast viability, qHTS
Outline: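 MRC5 normal human lung fibroblasts (1500/well) were treated with compounds for 40 hr at 37 °C in complete medium, and viable cells were measured as intracellular ATP by CellTiter-Glo luminescence. AC50 came from Hill fits, normalized to DMSO and 100 uM tamoxifen.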

[6] = Cell Viability - Mesenchymal (AID 546); conditions: mesenchymal cells viability, qHTS; series mostly up to 91.7 µM;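 note: cells exposed to compound for 40 hours before reading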
Outline: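 Normal human renal glomerulus-derived kidney mesenchymal cells, 1000 per well in complete medium, were treated with compounds for 40 hr at 37 °C. Viability was read as intracellular ATP by CellTiter-Glo luminescence; AC50 values came from Hill-equation fits of qHTS concentration-response data.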

[7] = Cellular Toxicity (caspase-3) HepG2 (AID 654); conditions: HepG2 caspase-3 activation, luminescence, 0% = DMSO only, 100% = tamoxifen; series mostly up to 92.2 µM;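 note: cells exposed to compound for 16 hours before reading; 0% = DMSO alone and 100% = caspase signal from 100 µM tamoxifen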
Outline: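 qHTS, HepG2, 1500 cells/well, complete medium; cpd 16 h 37 °C; Caspase-Glo 3/7, 20 min RT; lum. Norm: DMSO vs 100 uM tamoxifen; AC50 Hill fit.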

[8] = Cellular Toxicity (caspase-3) HUV-EC-C (AID 656); conditions: HUV-EC-C cells, caspase-3 activation (apoptosis), vehicle = 0, 100 µM tamoxifen = 100%; series mostly up to 92.2 µM
Outline: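 Luminescent Caspase-Glo 3/7 readout after 16 h, 37 °C compound exposure of HUV-EC-C endothelial cells, 1000 per well, complete medium. AC50 derived by Hill fitting, with DMSO as baseline and 100 uM tamoxifen as full activation.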

[9] = Cellular Toxicity (caspase-3) BJ (AID 658); conditions: BJ fibroblasts, luminescence, normalized: DMSO 0%, staurosporine 100%; series mostly up to 91.7 µM;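 note: cells exposed to compound for 16 hours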
Outline: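 Luminescent aminoluciferin-substrate cleavage reports caspase 3/7 activity in normal human BJ fibroblasts after 16 hr compound exposure at 37 °C. Normalized to DMSO (basal) and 10 uM staurosporine (100%); AC50 from Hill fit of concentration-response.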

[10] = Cellular Toxicity (caspase-3) MRC-5 (AID 659); conditions: MRC-5 cells, luminescence, normalized: DMSO 0%, 10 µM staurosporine 100%; series mostly up to 91.7 µM
Outline: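 Luminescence from caspase-cleaved aminoluciferin substrate (Caspase-Glo 3/7, 1 hr RT) reports caspase 3/7 activity in MRC-5 lung fibroblasts after 16 hr compound exposure. Normalized to DMSO basal and 10 uM staurosporine as 100%; AC50 from Hill fits.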

[11] = Cellular Toxicity (caspase-3) SK-N-SH (AID 661); conditions: SK-N-SH caspase-3 activation, qHTS; series mostly up to 91.7 µM;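 note: cells exposed to compound for 16 hours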
Outline: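 Caspase 3/7 activation is measured as a luminescence increase from aminoluciferin released by substrate cleavage in SK-N-SH cells after 16 hr compound treatment; values are AC50 from concentration-response curves.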

[12] = Cellular Toxicity (caspase-3) Hek293 (AID 664); conditions: HEK293 caspase-3 activation, DMSO = 0%, 100 µM tamoxifen = 100%; at 92.2 µM (top of the series);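 note: cells exposed to compound for 16 h at 37 °C before readout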
Outline: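 Activation of caspase-3/7 is measured as increased luminescence from cleaved peptide-aminoluciferin substrate in HEK293 cells treated 16 hours at 37 °C. AC50 values come from Hill-equation fits of concentration-response data.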

[13] = MultiTox-Fluor Cytotoxicity Assay - LYMP1-001 - Dead Cells (AID 946); conditions: LYMP1-001 lymphoblastoid cells, dead-cell protease fluorescence; series mostly up to 92.2 µM;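 note: 0% = DMSO and 100% = tetraoctylammonium bromide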
Outline: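 AC50 from Hill fit of concentration-response; data normalized to DMSO (basal) and 15 uM tetraoctylammonium bromide (100%). LYMP1-001 lymphoblastoid cells, 2500/well, 16 hr compound at 37 C; dead-cell protease fluorescence, Ex/Em 485/520.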

[14] = Cell Viability - LYMP1-002 - Assay at 16 hr (AID 948); conditions: LYMP1-002 lymphoblastoid cell viability; series mostly up to 92.2 µM;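 note: 0% = DMSO alone and full effect = 92 µM tetraoctylammonium bromide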
Outline: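 ATP luminescence (CellTiter-Glo) was measured after 16 hr compound exposure at 37 C of 2500 lymphoblastoid LYMP1-002 cells per well. Concentration-response curves were fitted with the Hill equation to give AC50.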

[15] = MultiTox-Fluor Cytotoxicity Assay - LYMP1-002 - Live Cells (AID 955); conditions: LYMP1-002 lymphoblastoid live-cell protease fluorescence viability; series mostly up to 46.1 µM;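 note: cells exposed to compound for 16 hours; % is set by controls: 0 for no effect and ±100 for the full control effect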
Outline: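 Cytotoxicity in the human lymphoblastoid line LYMP1-002 is measured as loss of live-cell protease activity after 16 h treatment in complete culture medium. AC50 is derived from Hill-equation fits of qHTS concentration-response data.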

[16] = MultiTox-Fluor Cytotoxicity Assay - LYMP1-003 - Dead Cells (AID 961); conditions: LYMP1-003 lymphoblastoid cells, dead-cell protease fluorescence; series mostly up to 92.2 µM;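 note: 0% = DMSO and 100% = tetraoctylammonium bromide; nearly all actives have a fitted effect of over 70% in size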
Outline: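 Human lymphoblastoid LYMP1-003 cells (2500/well) were treated with compounds for 16 hr at 37 C in complete medium. Dead-cell protease release was read by bis-AAF-R110 fluorescence (Ex/Em 485/520). AC50 came from Hill fits, normalized to DMSO and 15 uM tetraoctylammonium bromide.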

[17] = Cell Viability - LYMP2-016 (AID 984); conditions: LYMP2-016 lymphoblastoid cell viability, qHTS; series mostly up to 92.2 µM;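 note: cells exposed to compound for 24 hours at 37 °C; % is set by controls: 0 for no effect and ±100 for the full control effect; nearly all actives have a fitted effect of over 55% in size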
Outline: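 Cytotoxicity was scored by luminescent ATP content (CellTiter-Glo) after 24 h compound exposure at 37 C of a human lymphoblastoid line at 2500 cells/well. Concentration-response data were fitted to the Hill equation for AC50.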

[18] = Cell Viability - LYMP2-026 (AID 989); conditions: LYMP2-026 lymphoblastoid cell viability, qHTS; series mostly up to 92.2 µM; note: % is set by controls: 0 for no effect and ±100 for the full control effect; nearly all actives have a fitted effect of over 50% in size
Outline: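 Concentration-dependent loss of intracellular ATP in human lymphoblastoid cells after 24 hr at 37 C, quantified by luciferase luminescence. AC50 derived from standard Hill equation.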

[19] = qHTS Assay for Identification of Small Molecule Inducers of Hypoxia Response (AID 2120; active = well fitted curve in the direction sought with a large enough effect in the signal ratio, with a control signal flat, not every such curve was filed as active; the % refers to the signal ratio; note: 0% is about no effect); conditions: hypoxia response reporter cells, beta-lactamase ratio readout; series mostly up to 104 µM
Outline: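 Induction of beta-lactamase reporter activity was measured in CellSensor HRE-bla ME-180 cells after 17 h compound treatment at 37 degrees C, using CCF4 substrate and the 460nm/530nm emission ratio to derive AC50 values.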

[20] = target: Peroxisome proliferator-activated receptor alpha (Homo sapiens) (UniProt Q07869); assay: qHTS assay for small molecule agonists of the peroxisome proliferator-activated receptor alpha (PPARalpha) signaling pathway (AID 651778); conditions: PathHunter PPARalpha complementation, chemiluminescence, 6 h; active compounds read high; note: % of control where 0% means no effect
Outline: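 Cells plated at 2,000/well and held overnight at 37 C, 5% CO2, then compound added by pin tool for 6 hr; after PathHunter detection reagent and 60 min at room temperature, chemiluminescence from enzyme complementation was read.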

Peroxisome proliferator-activated receptor alpha (Homo sapiens), sequence (Q07869 whole entry, looked up): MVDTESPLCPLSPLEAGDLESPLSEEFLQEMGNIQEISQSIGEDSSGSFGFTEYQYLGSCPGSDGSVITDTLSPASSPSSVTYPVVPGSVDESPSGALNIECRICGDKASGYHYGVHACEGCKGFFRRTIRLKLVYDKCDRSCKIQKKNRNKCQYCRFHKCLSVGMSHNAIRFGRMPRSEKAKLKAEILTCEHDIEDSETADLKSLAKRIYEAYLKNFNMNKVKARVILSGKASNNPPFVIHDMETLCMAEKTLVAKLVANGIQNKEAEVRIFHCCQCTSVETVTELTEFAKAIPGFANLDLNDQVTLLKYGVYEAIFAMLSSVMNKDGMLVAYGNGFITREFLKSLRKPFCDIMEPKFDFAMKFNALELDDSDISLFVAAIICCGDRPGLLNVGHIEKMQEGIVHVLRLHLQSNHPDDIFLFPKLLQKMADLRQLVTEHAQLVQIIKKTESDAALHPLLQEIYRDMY

O=[N+]([O-])c1ccc2c3c(cccc13)CC2
inactive: Potency [1] > 92 µM | Potency [2] > 92 µM | Potency [3] > 92 µM | Potency [4] > 92 µM | Potency [5] > 92 µM | Potency [6] | outcome [7] | outcome [8] | outcome [9] | outcome [10] | Potency [11] | caspase-3 activation [12] 1.65% | outcome [13] | outcome [14] | outcome [15] | Potency [16] | Potency [17] | Potency [18] | Potency [19] | max response [20] -11.3% and -0.119%

NC1CCC(CC2CCC(N)CC2)CC1 (stereo not given)
inactive: Potency [1] > 92 µM | Potency [2] > 92 µM | Potency [3] > 92 µM | Potency [4] > 92 µM | Potency [5] > 92 µM | Potency [6] | outcome [7] | outcome [8] | outcome [9] | outcome [10] | Potency [11] | caspase-3 activation [12] -0.935% | outcome [13] | outcome [14] | outcome [15] | Potency [16] | Potency [17] | Potency [18] | Potency [19] | max response [20] -7.49% and -0.343%

CC(C)(Cl)Cl
inactive: Potency [1] > 92 µM | Potency [2] > 92 µM | Potency [3] > 92 µM | Potency [4] > 92 µM | Potency [5] > 92 µM | Potency [6] | outcome [7] | outcome [8] | outcome [9] | outcome [10] | Potency [11] | caspase-3 activation [12] 0.825% | outcome [13] | outcome [14] | outcome [15] | Potency [16] | Potency [17] | Potency [18] | Potency [19] | max response [20] -2.59%

Oc1c(Cl)cccc1Cl
inactive: Potency [1] > 92 µM | Potency [2] > 92 µM | Potency [3] > 92 µM | Potency [4] > 92 µM | Potency [5] > 92 µM | Potency [6] | outcome [7] | outcome [8] | outcome [9] | outcome [10] | Potency [11] | caspase-3 activation [12] 1.84% | outcome [13] | outcome [14] | outcome [15] | Potency [16] | Potency [17] | Potency [18] | Potency [19] | max response [20] -1.21%

CC(Cl)CCl (stereo not given)
inactive: Potency [1] > 92 µM | Potency [2] > 92 µM | Potency [3] > 92 µM | Potency [4] > 92 µM | Potency [5] > 92 µM | Potency [6] | outcome [7] | outcome [8] | outcome [9] | outcome [10] | Potency [11] | caspase-3 activation [12] -1.21% | outcome [13] | outcome [14] | outcome [15] | Potency [16] | Potency [17] | Potency [18] | Potency [19] | max response [20] -4.11%

CN(C)c1ccccc1
inactive: Potency [1] > 92 µM | Potency [2] > 92 µM | Potency [3] > 92 µM | Potency [4] > 92 µM | Potency [5] > 92 µM | Potency [6] | outcome [7] | outcome [8] | outcome [9] | outcome [10] | Potency [11] | caspase-3 activation [12] -0.669% | outcome [13] | outcome [14] | outcome [15] | Potency [16] | Potency [17] | Potency [18] | Potency [19] | max response [20] -1.79%

Clc1ccccc1
inactive: Potency [1] > 92 µM | Potency [2] > 92 µM | Potency [3] > 92 µM | Potency [4] > 92 µM | Potency [5] > 92 µM | Potency [6] | outcome [7] | outcome [8] | outcome [9] | outcome [10] | Potency [11] | caspase-3 activation [12] 0.224% | outcome [13] | outcome [14] | outcome [15] | Potency [16] | Potency [17] | Potency [18] | Potency [19] | max response [20] -0.13%

Nc1ccc(-c2ccc(N)cc2)cc1
inactive: Potency [1] > 92 µM | Potency [2] > 92 µM | Potency [3] > 92 µM | Potency [4] > 92 µM | Potency [5] > 92 µM | Potency [6] | outcome [7] | outcome [8] | outcome [9] | outcome [10] | Potency [11] | caspase-3 activation [12] 0.43% | outcome [13] | outcome [14] | outcome [15] | Potency [16] | Potency [17] | Potency [18] | Potency [19] | max response [20] -0.279%

CN(C)C(=O)Nc1ccc(Cl)cc1
inactive: Potency [1] > 92 µM | Potency [2] > 92 µM | Potency [3] > 92 µM | Potency [4] > 92 µM | Potency [5] > 92 µM | Potency [6] | outcome [7] | outcome [8] | outcome [9] | outcome [10] | Potency [11] | caspase-3 activation [12] 2.1% | outcome [13] | outcome [14] | outcome [15] | Potency [16] | Potency [17] | Potency [18] | Potency [19] | max response [20] -3.6% and -1.79%

Cc1cc(-c2ccc(N)c(C)c2)ccc1N
inactive: Potency [1] > 92 µM | Potency [2] > 92 µM | Potency [3] > 92 µM | Potency [4] > 92 µM | Potency [5] > 92 µM | Potency [6] | outcome [7] | outcome [8] | outcome [9] | outcome [10] | Potency [11] | caspase-3 activation [12] -2.85% | outcome [13] | outcome [14] | outcome [15] | Potency [16] | Potency [17] | Potency [18] | Potency [19] | max response [20] -2.87% and -0.886% and -6.11%

OCCOCCO
inactive: Potency [1] > 92 µM | Potency [2] > 92 µM | Potency [3] > 92 µM | Potency [4] > 92 µM | Potency [5] > 92 µM | Potency [6] | outcome [7] | outcome [8] | outcome [9] | outcome [10] | Potency [11] | caspase-3 activation [12] 3.16% | outcome [13] | outcome [14] | outcome [15] | Potency [16] | Potency [17] | Potency [18] | Potency [19] | max response [20] -3.41%
